The supplement of paper PMC4466140

target: AgAbp1; experiment: SPOT peptide array binding signal intensity (averaged, normalized) (arbitrary units (background-subtracted, floor 0; scale differs between SH3 domains)); higher = stronger binding of the SH3 domain to the peptide
Method: (§1)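 GST-tagged SH3 domains from S. cerevisiae (Sc), A. gossypii (Ag), C. albicans (Ca) and S. pombe (Sp) were incubated at 10 ug/ml overnight at 4 C on cellulose SPOT membranes carrying 292 synthetic 15-mer peptides mined from the S. cerevisiae proteome (cysteines replaced by serines). Binding was detected with anti-GST antibody, HRP secondary and chemiluminescence, quantified with Genespotter, and reported as normalized spot intensities averaged over biological replicates.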

Binder	SPOT peptide array binding signal intensity
RRLRDKYKLPIVDAD	38

target: AgBbc1; experiment: as above
Method: as §1

Binder	SPOT peptide array binding signal intensity
RRLRDKYKLPIVDAD	20.8

target: AgBem1-D1; experiment: as above
Method: as §1

Binder	SPOT peptide array binding signal intensity
RRLRDKYKLPIVDAD	52

target: AgBzz1-D1; experiment: as above
Method: as §1

Binder	SPOT peptide array binding signal intensity
RRLRDKYKLPIVDAD	32

target: AgBzz1-D2; experiment: as above
Method: as §1

Binder	SPOT peptide array binding signal intensity
RRLRDKYKLPIVDAD	61.5

target: AgCyk3; experiment: as above
Method: as §1

Binder	SPOT peptide array binding signal intensity
RRLRDKYKLPIVDAD	1

target: AgFus1; experiment: as above
Method: as §1

Binder	SPOT peptide array binding signal intensity
RRLRDKYKLPIVDAD	163

target: AgHof1; experiment: as above
Method: as §1

Binder	SPOT peptide array binding signal intensity
RRLRDKYKLPIVDAD	17

target: AgHse1; experiment: as above
Method: as §1

Binder	SPOT peptide array binding signal intensity
RRLRDKYKLPIVDAD	748

target: AgLsb1; experiment: as above
Method: as §1

Binder	SPOT peptide array binding signal intensity
RRLRDKYKLPIVDAD	6

target: AgLsb4; experiment: as above
Method: as §1

Binder	SPOT peptide array binding signal intensity
RRLRDKYKLPIVDAD	18

target: AgMyo5; experiment: as above
Method: as §1

Binder	SPOT peptide array binding signal intensity
RRLRDKYKLPIVDAD	0.75

target: AgNbp2; experiment: as above
Method: as §1

Binder	SPOT peptide array binding signal intensity
RRLRDKYKLPIVDAD	63

target: AgRvs167; experiment: as above
Method: as §1

Binder	SPOT peptide array binding signal intensity
RRLRDKYKLPIVDAD	3.33

target: AgSho1; experiment: as above
Method: as §1

Binder	SPOT peptide array binding signal intensity
RRLRDKYKLPIVDAD	83

target: AgSla1-D1-D2; experiment: as above
Method: as §1

Binder	SPOT peptide array binding signal intensity
RRLRDKYKLPIVDAD	299

target: AgSla1-D3; experiment: as above
Method: as §1

Binder	SPOT peptide array binding signal intensity
RRLRDKYKLPIVDAD	3

target: CaAbp1-D1; experiment: as above
Method: as §1

Binder	SPOT peptide array binding signal intensity
RRLRDKYKLPIVDAD	311

target: CaAbp1-D2; experiment: as above
Method: as §1

Binder	SPOT peptide array binding signal intensity
RRLRDKYKLPIVDAD	326

target: CaBbc1; experiment: as above
Method: as §1

Binder	SPOT peptide array binding signal intensity
RRLRDKYKLPIVDAD	13

target: CaBem1-D1; experiment: as above
Method: as §1

Binder	SPOT peptide array binding signal intensity
RRLRDKYKLPIVDAD	5.5

target: CaBzz1-D1; experiment: as above
Method: as §1

Binder	SPOT peptide array binding signal intensity
RRLRDKYKLPIVDAD	180

target: CaBzz1-D2; experiment: as above
Method: as §1

Binder	SPOT peptide array binding signal intensity
RRLRDKYKLPIVDAD	34.5

target: CaCyk3; experiment: as above
Method: as §1

Binder	SPOT peptide array binding signal intensity
RRLRDKYKLPIVDAD	3

target: CaFus1; experiment: as above
Method: as §1

Binder	SPOT peptide array binding signal intensity
RRLRDKYKLPIVDAD	318

target: CaHof1; experiment: as above
Method: as §1

Binder	SPOT peptide array binding signal intensity
RRLRDKYKLPIVDAD	0.5

target: CaHse1; experiment: as above
Method: as §1

Binder	SPOT peptide array binding signal intensity
RRLRDKYKLPIVDAD	12.2

target: CaLsb1; experiment: as above
Method: as §1

Binder	SPOT peptide array binding signal intensity
RRLRDKYKLPIVDAD	1

target: CaLsb4; experiment: as above
Method: as §1

Binder	SPOT peptide array binding signal intensity
RRLRDKYKLPIVDAD	13

target: CaMyo5; experiment: as above
Method: as §1

Binder	SPOT peptide array binding signal intensity
RRLRDKYKLPIVDAD	1.5

target: CaNbp2; experiment: as above
Method: as §1

Binder	SPOT peptide array binding signal intensity
RRLRDKYKLPIVDAD	102

target: CaRvs167; experiment: as above
Method: as §1

Binder	SPOT peptide array binding signal intensity
RRLRDKYKLPIVDAD	5.5

target: CaRvs167-3; experiment: as above
Method: as §1

Binder	SPOT peptide array binding signal intensity
RRLRDKYKLPIVDAD	42.5

target: CaSho1; experiment: as above
Method: as §1

Binder	SPOT peptide array binding signal intensity
RRLRDKYKLPIVDAD	241

target: CaSla1-D1-D2; experiment: as above
Method: as §1

Binder	SPOT peptide array binding signal intensity
RRLRDKYKLPIVDAD	5

target: CaSla1-D3; experiment: as above
Method: as §1

Binder	SPOT peptide array binding signal intensity
RRLRDKYKLPIVDAD	1.75

target: ScAbp1; experiment: as above
Method: as §1

Binder	SPOT peptide array binding signal intensity
RRLRDKYKLPIVDAD	14.5

target: ScBbc1; experiment: as above
Method: as §1

Binder	SPOT peptide array binding signal intensity
RRLRDKYKLPIVDAD	8.5

target: ScBem1-D1; experiment: as above
Method: as §1

Binder	SPOT peptide array binding signal intensity
RRLRDKYKLPIVDAD	26

target: ScBzz1-D1; experiment: as above
Method: as §1

Binder	SPOT peptide array binding signal intensity
RRLRDKYKLPIVDAD	18

target: ScBzz1-D2; experiment: as above
Method: as §1

Binder	SPOT peptide array binding signal intensity
RRLRDKYKLPIVDAD	23

target: ScCyk3; experiment: as above
Method: as §1

Binder	SPOT peptide array binding signal intensity
RRLRDKYKLPIVDAD	22

target: ScFus1; experiment: as above
Method: as §1

Binder	SPOT peptide array binding signal intensity
RRLRDKYKLPIVDAD	115

target: ScHof1; experiment: as above
Method: as §1

Binder	SPOT peptide array binding signal intensity
RRLRDKYKLPIVDAD	1

target: ScHse1; experiment: as above
Method: as §1

Binder	SPOT peptide array binding signal intensity
RRLRDKYKLPIVDAD	1110

target: ScLsb1; experiment: as above
Method: as §1

Binder	SPOT peptide array binding signal intensity
RRLRDKYKLPIVDAD	9

target: ScLsb2; experiment: as above
Method: as §1

Binder	SPOT peptide array binding signal intensity
RRLRDKYKLPIVDAD	7.5

target: ScLsb3; experiment: as above
Method: as §1

Binder	SPOT peptide array binding signal intensity
RRLRDKYKLPIVDAD	90

target: ScLsb4; experiment: as above
Method: as §1

Binder	SPOT peptide array binding signal intensity
RRLRDKYKLPIVDAD	8

target: ScMyo3; experiment: as above
Method: as §1

Binder	SPOT peptide array binding signal intensity
RRLRDKYKLPIVDAD	2.5

target: ScMyo5; experiment: as above
Method: as §1

Binder	SPOT peptide array binding signal intensity
RRLRDKYKLPIVDAD	1.5

target: ScNbp2; experiment: as above
Method: as §1

Binder	SPOT peptide array binding signal intensity
RRLRDKYKLPIVDAD	90

target: ScPex13; experiment: as above
Method: as §1

Binder	SPOT peptide array binding signal intensity
RRLRDKYKLPIVDAD	0.5

target: ScRvs167; experiment: as above
Method: as §1

Binder	SPOT peptide array binding signal intensity
RRLRDKYKLPIVDAD	3.33

target: ScSho1; experiment: as above
Method: as §1

Binder	SPOT peptide array binding signal intensity
RRLRDKYKLPIVDAD	411

target: ScSla1-D1-D2; experiment: as above
Method: as §1

Binder	SPOT peptide array binding signal intensity
RRLRDKYKLPIVDAD	36.5

target: ScSla1-D3; experiment: as above
Method: as §1

Binder	SPOT peptide array binding signal intensity
RRLRDKYKLPIVDAD	13

target: SpAbp1-D1; experiment: as above
Method: as §1

Binder	SPOT peptide array binding signal intensity
RRLRDKYKLPIVDAD	88.5

target: SpBbc1; experiment: as above
Method: as §1

Binder	SPOT peptide array binding signal intensity
RRLRDKYKLPIVDAD	0.75

target: SpBzz1-D1; experiment: as above
Method: as §1

Binder	SPOT peptide array binding signal intensity
RRLRDKYKLPIVDAD	56
